Common to all, as to assay: DAPPL (digital affinity profiling via proximity ligation, sequencing); 10 mM Tris-HCl pH 7.5, 50 mM NaCl, 1 mM DTT, 4% glycerol, room temperature, 30 min; GST-TFs on glutathione beads, 16-mer random dsDNA library, 0.1% formaldehyde crosslink after washing; high values mean tight binding
Assay [1] deals with T1, FEV (Homo sapiens, UniProt Q99581 1-238).
T1 sequence: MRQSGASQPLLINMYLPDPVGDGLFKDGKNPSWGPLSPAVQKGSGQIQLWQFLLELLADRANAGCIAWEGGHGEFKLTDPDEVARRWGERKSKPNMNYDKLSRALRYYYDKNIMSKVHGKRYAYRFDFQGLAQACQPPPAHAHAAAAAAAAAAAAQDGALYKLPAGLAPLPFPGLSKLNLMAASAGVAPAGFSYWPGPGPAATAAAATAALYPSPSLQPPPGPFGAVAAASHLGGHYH
The settings on record: protein: recombinant; tags: N-terminal GST; dsDNA, one strand shown. The method, boiled down: (§1)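 Human transcription factors fused to GST were expressed in yeast, captured on glutathione beads, given DNA barcodes and pooled with a GST-only negative control. Pools were incubated with 200 nmole of a 16-mer random double-stranded DNA library in Tris/NaCl/DTT/glycerol buffer at room temperature for 30 min. They were then washed, crosslinked with 0.1% formaldehyde, proximity-ligated (BsaI/T4 ligase, 1 h, 37 °C), PCR-amplified and sequenced on an Illumina NextSeq500. Binding signal is each 6-mer's read frequency for a factor divided by its frequency for the GST control.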

Assay [2] concerns the target ETV5 (Homo sapiens, UniProt P41161 1-510). The conditions noted are these: protein: recombinant; tags: N-terminal GST; dsDNA, one strand shown. The method, boiled down:
as §1

Assay [3] addresses HSF1 (Homo sapiens, UniProt Q00613 1-529). The conditions noted are these: protein: recombinant; tags: N-terminal GST; chain copies: 3; dsDNA, one strand shown. In short, it runs like this: as §1
For assay [4], the target named is T2, SPIC (Homo sapiens, UniProt Q8N5J4 1-248).
T2 sequence: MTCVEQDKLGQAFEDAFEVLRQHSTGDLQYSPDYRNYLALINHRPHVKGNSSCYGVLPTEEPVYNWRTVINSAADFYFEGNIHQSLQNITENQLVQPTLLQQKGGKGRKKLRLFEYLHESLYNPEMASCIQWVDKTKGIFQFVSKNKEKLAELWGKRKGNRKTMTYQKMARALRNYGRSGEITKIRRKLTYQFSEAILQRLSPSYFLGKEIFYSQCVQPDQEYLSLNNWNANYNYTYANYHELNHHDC
The conditions noted are these: protein: recombinant; tags: N-terminal GST; dsDNA, one strand shown. The method, boiled down:
as §1

Assay [5] concerns the target ELF4 (Homo sapiens, UniProt Q99607 1-663). The conditions noted are these: protein: recombinant; tags: N-terminal GST; dsDNA, one strand shown. The method, boiled down:
as §1

Assay [6] concerns the target T3, ELK4 (Homo sapiens, UniProt P28324-2 1-405).
T3 sequence: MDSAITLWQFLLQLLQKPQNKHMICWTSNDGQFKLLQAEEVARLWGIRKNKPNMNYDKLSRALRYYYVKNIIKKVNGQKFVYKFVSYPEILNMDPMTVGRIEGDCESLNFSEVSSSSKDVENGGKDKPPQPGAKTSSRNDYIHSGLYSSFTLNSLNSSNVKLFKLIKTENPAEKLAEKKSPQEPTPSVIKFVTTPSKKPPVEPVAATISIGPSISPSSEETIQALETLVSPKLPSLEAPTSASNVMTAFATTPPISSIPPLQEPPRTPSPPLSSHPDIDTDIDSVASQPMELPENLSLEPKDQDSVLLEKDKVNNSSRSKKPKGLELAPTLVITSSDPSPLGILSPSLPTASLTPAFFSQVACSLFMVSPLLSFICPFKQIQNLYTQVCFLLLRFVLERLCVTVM
The conditions noted are these: protein: recombinant; tags: N-terminal GST; dsDNA, one strand shown. In short, it runs like this: as §1

The target in assay [7] is T4, ETV2 (Homo sapiens, UniProt O00321 1-342).
T4 sequence: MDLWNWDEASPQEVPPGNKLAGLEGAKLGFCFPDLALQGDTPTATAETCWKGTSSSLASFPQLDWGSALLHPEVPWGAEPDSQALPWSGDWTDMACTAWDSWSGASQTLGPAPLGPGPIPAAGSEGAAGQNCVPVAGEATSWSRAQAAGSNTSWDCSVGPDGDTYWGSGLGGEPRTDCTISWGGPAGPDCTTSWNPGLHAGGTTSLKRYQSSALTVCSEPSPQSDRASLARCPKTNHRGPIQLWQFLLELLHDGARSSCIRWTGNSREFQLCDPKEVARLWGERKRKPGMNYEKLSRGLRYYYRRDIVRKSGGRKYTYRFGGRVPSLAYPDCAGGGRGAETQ
The settings on record: protein: recombinant; tags: N-terminal GST; dsDNA, one strand shown. The method, boiled down:
as §1

Assay [8] addresses T5, ELF3 (Homo sapiens, UniProt P78545 1-371).
T5 sequence: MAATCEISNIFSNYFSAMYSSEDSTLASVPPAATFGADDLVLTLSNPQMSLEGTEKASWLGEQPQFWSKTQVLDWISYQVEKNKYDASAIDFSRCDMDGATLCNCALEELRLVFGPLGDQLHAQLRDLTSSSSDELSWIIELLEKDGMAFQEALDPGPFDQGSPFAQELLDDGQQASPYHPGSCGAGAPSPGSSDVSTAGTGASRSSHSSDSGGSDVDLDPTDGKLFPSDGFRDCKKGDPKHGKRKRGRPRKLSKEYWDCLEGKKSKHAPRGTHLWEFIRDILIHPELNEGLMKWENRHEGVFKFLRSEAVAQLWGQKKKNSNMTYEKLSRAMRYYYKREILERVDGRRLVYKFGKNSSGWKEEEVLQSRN
The settings on record: protein: recombinant; tags: N-terminal GST; dsDNA, one strand shown. In short, it runs like this: as §1

In assay [9] the target is CRX (Homo sapiens, UniProt O43186 1-299). The conditions noted are these: protein: recombinant; tags: N-terminal GST; dsDNA, one strand shown. The method, boiled down: as §1
Assay [10] has as its target ETV1 (Homo sapiens, UniProt P50549 1-477). The settings on record: protein: recombinant; tags: N-terminal GST; dsDNA, one strand shown. In short, it runs like this:
as §1

Assay [11] deals with T6, ERF (Homo sapiens, UniProt P50548 1-548).
T6 sequence: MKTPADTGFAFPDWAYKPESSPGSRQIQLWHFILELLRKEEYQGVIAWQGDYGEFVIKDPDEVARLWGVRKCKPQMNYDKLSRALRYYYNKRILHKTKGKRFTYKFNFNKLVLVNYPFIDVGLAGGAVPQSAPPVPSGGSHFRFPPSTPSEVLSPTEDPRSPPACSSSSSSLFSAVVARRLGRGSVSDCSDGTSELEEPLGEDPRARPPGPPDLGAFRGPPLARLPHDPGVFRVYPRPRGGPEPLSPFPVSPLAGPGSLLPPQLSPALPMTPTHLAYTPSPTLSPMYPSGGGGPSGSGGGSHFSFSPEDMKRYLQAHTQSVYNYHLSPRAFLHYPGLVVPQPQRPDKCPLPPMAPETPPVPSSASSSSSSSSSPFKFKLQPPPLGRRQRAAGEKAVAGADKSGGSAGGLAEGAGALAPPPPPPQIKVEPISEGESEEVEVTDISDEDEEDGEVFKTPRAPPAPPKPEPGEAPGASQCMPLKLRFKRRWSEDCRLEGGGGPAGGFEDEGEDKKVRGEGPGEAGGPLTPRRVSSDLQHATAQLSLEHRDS
The settings on record: protein: recombinant; tags: N-terminal GST; dsDNA, one strand shown. The method, boiled down:
as §1

The target in assay [12] is T7, ETV3L (Homo sapiens, UniProt Q6ZN32 1-361).
T7 sequence: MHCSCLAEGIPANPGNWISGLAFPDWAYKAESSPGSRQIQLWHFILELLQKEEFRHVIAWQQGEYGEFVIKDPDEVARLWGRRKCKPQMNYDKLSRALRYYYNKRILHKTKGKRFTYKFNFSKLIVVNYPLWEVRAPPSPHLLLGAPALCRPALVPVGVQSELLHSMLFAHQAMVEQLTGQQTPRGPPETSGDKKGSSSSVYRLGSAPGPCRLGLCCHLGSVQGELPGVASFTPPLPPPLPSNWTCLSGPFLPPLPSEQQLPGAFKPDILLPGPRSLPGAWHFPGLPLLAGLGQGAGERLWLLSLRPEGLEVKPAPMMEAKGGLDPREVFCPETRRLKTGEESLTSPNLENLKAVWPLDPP
The conditions noted are these: protein: recombinant; tags: N-terminal GST; dsDNA, one strand shown. In short, it runs like this:
as §1

Assay [13] concerns the target T8, ETS2 (Homo sapiens, UniProt P15036 1-469).
T8 sequence: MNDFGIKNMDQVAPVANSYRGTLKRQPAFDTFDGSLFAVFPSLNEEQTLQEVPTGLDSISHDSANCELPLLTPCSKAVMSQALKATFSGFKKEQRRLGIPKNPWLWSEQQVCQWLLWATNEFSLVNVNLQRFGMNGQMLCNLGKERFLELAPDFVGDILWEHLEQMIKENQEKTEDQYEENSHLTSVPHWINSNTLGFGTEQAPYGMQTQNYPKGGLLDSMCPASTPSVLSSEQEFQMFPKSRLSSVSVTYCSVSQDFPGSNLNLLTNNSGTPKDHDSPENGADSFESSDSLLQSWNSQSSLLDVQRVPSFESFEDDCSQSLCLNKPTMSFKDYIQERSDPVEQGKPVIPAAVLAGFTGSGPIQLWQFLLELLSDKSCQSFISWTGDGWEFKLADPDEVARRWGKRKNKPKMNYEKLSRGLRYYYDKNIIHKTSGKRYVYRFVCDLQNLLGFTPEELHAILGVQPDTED
The settings on record: protein: recombinant; tags: N-terminal GST; dsDNA, one strand shown. The method, boiled down:
as §1

Assay [14] concerns the target T9, SPDEF (Homo sapiens, UniProt O95238 1-335).
T9 sequence: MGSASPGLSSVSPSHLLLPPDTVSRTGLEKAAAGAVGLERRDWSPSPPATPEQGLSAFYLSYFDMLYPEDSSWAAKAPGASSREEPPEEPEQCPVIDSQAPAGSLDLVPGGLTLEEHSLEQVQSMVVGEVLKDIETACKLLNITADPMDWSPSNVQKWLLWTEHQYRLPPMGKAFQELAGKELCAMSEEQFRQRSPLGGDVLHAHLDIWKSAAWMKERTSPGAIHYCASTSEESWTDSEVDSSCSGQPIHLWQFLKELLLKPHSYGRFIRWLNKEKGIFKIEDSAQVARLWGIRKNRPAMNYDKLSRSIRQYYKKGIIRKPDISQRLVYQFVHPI
The conditions noted are these: protein: recombinant; tags: N-terminal GST; dsDNA, one strand shown. The method, boiled down: as §1

Assay [15] concerns the target T10, ETV7 (Homo sapiens, UniProt Q9Y603 1-341).
T10 sequence: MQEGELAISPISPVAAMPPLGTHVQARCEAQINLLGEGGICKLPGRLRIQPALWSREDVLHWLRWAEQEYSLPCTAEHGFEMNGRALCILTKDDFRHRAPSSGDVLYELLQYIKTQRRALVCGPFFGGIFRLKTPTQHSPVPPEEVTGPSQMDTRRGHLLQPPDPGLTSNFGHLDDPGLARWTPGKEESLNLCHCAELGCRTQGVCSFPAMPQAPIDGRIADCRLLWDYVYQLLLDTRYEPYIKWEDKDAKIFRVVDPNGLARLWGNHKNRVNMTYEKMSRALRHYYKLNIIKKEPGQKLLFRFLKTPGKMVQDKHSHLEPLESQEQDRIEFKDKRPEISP
The conditions noted are these: protein: recombinant; tags: N-terminal GST; dsDNA, one strand shown. In short, it runs like this: as §1

Assay [16] has as its target T11, ELF5 (Homo sapiens, UniProt Q9UKW6-2 1-255).
T11 sequence: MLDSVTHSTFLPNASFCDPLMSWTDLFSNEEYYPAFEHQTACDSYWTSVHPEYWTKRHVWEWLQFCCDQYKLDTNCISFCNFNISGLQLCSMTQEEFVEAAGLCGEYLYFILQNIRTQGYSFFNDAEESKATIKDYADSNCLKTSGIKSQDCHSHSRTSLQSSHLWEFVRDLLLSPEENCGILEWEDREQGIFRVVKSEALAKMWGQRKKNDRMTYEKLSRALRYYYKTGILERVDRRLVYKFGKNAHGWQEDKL
The settings on record: protein: recombinant; tags: N-terminal GST; dsDNA, one strand shown. In short, it runs like this: as §1

Assay [17] concerns the target T12, ETV3 (Homo sapiens, UniProt P41162-2 1-143).
T12 sequence: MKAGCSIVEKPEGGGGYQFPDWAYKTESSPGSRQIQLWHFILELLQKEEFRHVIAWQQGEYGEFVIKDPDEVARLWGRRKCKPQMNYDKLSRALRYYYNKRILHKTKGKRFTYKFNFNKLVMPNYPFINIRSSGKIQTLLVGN
The conditions noted are these: protein: recombinant; tags: N-terminal GST; dsDNA, one strand shown. The method, boiled down: as §1

In assay [18] the target is ETV6 (Homo sapiens, UniProt P41212 1-452). The settings on record: protein: recombinant; tags: N-terminal GST; dsDNA, one strand shown. In short, it runs like this:
as §1

Chain of HSF1 (Q00613 whole entry): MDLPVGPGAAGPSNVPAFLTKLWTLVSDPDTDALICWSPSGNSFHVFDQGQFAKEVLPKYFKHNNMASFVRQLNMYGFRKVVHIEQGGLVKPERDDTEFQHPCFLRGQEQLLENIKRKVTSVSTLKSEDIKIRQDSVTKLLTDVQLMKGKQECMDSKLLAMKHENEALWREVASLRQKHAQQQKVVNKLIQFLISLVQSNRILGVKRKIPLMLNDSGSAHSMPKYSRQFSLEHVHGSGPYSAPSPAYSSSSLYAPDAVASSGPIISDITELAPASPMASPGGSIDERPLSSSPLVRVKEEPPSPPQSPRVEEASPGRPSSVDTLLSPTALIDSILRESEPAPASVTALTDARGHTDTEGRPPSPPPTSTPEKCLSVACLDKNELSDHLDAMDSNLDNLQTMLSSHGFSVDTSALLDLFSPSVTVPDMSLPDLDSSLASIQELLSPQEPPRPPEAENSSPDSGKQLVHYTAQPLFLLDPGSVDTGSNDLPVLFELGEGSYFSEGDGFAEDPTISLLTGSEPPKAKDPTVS
Chain of ELF4 (Q99607 whole entry): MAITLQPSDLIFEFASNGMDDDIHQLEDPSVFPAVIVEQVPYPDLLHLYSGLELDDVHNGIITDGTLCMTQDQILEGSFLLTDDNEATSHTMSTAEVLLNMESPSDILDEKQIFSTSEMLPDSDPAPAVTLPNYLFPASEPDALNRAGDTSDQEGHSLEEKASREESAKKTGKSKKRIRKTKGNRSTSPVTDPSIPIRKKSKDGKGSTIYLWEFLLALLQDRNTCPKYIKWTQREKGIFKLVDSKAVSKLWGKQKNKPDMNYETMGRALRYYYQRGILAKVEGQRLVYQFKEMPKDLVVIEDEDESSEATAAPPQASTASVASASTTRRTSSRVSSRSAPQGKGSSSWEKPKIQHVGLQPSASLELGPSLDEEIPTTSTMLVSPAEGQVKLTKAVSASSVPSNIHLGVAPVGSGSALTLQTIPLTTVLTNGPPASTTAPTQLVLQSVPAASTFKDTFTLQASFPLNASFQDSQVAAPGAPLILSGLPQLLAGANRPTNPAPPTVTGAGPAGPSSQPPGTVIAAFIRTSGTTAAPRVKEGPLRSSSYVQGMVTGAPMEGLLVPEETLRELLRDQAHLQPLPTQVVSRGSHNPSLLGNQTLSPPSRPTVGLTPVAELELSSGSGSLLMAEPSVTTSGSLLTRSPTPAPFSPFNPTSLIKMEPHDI
Chain of CRX (O43186 whole entry): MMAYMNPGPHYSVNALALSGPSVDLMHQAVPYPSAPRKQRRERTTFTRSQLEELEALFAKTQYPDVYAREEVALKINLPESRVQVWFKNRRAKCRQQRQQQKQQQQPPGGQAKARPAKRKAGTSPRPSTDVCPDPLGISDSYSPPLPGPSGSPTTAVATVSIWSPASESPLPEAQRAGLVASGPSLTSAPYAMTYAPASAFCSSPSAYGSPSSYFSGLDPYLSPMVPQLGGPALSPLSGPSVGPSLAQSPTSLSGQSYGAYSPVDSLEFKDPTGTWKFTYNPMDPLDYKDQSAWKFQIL
Chain of ETV5 (P41161 whole entry): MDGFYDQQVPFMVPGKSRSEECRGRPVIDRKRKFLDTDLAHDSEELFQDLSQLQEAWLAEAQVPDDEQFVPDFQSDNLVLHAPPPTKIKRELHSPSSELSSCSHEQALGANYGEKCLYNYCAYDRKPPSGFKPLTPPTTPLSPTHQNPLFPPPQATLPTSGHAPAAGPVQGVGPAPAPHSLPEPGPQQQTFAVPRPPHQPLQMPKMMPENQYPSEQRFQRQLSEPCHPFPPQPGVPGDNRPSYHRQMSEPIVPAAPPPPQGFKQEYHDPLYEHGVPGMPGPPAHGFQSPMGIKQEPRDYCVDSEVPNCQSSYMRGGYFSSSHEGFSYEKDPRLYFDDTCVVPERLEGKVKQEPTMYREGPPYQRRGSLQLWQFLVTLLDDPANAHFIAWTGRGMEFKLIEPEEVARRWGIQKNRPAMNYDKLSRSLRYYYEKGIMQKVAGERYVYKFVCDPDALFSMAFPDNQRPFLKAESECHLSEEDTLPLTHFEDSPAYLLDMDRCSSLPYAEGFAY
Chain of ETV1 (P50549 whole entry): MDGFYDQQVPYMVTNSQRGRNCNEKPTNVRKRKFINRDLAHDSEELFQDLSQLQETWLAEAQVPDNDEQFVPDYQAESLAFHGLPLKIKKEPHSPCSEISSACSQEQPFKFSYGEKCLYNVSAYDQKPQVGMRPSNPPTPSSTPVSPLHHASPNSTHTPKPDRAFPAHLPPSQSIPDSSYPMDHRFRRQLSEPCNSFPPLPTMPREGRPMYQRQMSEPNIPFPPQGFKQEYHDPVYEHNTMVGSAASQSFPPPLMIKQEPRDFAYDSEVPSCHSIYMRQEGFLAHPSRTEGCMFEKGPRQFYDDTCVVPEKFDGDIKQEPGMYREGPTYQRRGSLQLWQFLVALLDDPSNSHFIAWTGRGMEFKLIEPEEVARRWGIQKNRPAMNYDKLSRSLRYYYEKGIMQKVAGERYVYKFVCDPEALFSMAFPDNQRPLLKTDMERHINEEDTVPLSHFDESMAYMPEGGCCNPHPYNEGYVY
Chain of ETV6 (P41212 whole entry): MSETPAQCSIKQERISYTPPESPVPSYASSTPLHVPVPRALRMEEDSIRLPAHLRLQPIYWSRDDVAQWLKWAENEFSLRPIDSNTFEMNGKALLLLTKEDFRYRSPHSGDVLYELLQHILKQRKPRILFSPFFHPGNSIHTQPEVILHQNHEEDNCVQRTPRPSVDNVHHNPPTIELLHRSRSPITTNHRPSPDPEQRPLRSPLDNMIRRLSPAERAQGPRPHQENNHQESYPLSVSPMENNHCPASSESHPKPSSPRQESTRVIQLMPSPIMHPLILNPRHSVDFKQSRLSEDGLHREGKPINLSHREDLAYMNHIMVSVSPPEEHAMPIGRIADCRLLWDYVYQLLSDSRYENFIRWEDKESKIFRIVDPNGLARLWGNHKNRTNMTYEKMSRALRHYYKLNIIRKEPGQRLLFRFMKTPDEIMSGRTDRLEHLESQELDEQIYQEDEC

On to CCCGTA, for which the binding signal in assay [1] is 1.16 fold enrichment (6-mer frequency, TF over GST control); in assay [2], 1.25 fold enrichment (6-mer frequency, TF over GST control); in assay [3] it was 1.22 fold enrichment (6-mer frequency, TF over GST control); in assay [4], 1.31 fold enrichment (6-mer frequency, TF over GST control); in assay [5] it was 1.16 fold enrichment (6-mer frequency, TF over GST control); in assay [6], 1.21 fold enrichment (6-mer frequency, TF over GST control). Also, the binding signal in assay [7] is 1.3 fold enrichment (6-mer frequency, TF over GST control); in [8] it was 1.14 fold enrichment (6-mer frequency, TF over GST control); in [9] it was 1.17 fold enrichment (6-mer frequency, TF over GST control); in assay [10] it was 1.16 fold enrichment (6-mer frequency, TF over GST control); in assay [11] it was 1.09 fold enrichment (6-mer frequency, TF over GST control); in assay [12], 1.19 fold enrichment (6-mer frequency, TF over GST control). Further, the binding signal was 1.2 fold enrichment (6-mer frequency, TF over GST control) in [13]; 1.24 fold enrichment (6-mer frequency, TF over GST control) in assay [14]; 1.12 fold enrichment (6-mer frequency, TF over GST control) in [15]; 1.21 fold enrichment (6-mer frequency, TF over GST control) in assay [16]; 1.21 fold enrichment (6-mer frequency, TF over GST control) in assay [17]; 1.25 fold enrichment (6-mer frequency, TF over GST control) in assay [18].
